Several values for one entry are separate records, joined by “and”; a condition that tells them apart may be missing. Equal entries are not always repeated. Inconclusive results are not listed. Activity calls are given as the source filed them. How the source made its calls, unless noted: active means hit-call score of the fitted dose curve at least 0.9, where 1 is the maximum; inactive means score below 0.9.
Legend:
[1] = CCTE_Shafer_MEA_acute_spike_number: CCTE's Neural Acute Assay for Total Number of Spikes, Shafer Lab (AID 2284008);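 on AC50: curve fitted for decrease in spike count so AC50 reflects inhibitors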
How it was run: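 Rat primary cortical neurons on 48-well MEA plates, DIV 13 or 15, at 37 C. 40 min baseline then 40 min with compound (0.03-40 uM); spikes detected at 8x rms noise, expressed as percent change from baseline.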

[2] = CCTE_Shafer_MEA_acute_firing_rate_mean: CCTE's Neural Acute Assay for Mean Firing Rate, Shafer Lab (AID 2284009);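 further: analyzed for loss of signal so actives lower firing rate relative to DMSO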
How it was run: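 Spontaneous spiking of primary rat cortical networks, DIV 13/15, 37 C. Compound 0.03-40 uM, n ≥3 wells; 40 min baseline vs 40 min treated. Endpoint fitted in loss-of-signal direction against DMSO.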

[3] = CCTE_Harrill_HTTr_Viability_MCF7: CCTE's 6-hour Cell Viability Assessment for the High-Throughput Transcriptomics (HTTr) Platform, in MCF-7 cells cultured in DMEM + 10% fetal bovine serum, Harrill Lab (AID 2284010)
How it was run: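 PI exclusion, high-content imaging; 8-pt dilution series, 6 h exposure; bidirectional fit vs DMSO (neg. ctrl/baseline); gain of signal = loss of membrane integrity.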

[4] = molecular target: Nucleoli Translocation, AR (gene 367) (UniProt P10275); test: UPITT_HCI_U2OS_AR_TIF2_Nucleoli_Agonist: University of Pittsburgh U2OS Androgen Receptor-Transcriptional Intermediary Factor 2 (AR-TIF2) Agonism High Content Imaging Assay for Nucleoli Translocation (AID 2283998; active means hit-call score of the fitted dose curve at least 0.9, where 1 is the maximum)
Sequence of Nucleoli Translocation, AR (gene 367) (P10275 whole entry, looked up): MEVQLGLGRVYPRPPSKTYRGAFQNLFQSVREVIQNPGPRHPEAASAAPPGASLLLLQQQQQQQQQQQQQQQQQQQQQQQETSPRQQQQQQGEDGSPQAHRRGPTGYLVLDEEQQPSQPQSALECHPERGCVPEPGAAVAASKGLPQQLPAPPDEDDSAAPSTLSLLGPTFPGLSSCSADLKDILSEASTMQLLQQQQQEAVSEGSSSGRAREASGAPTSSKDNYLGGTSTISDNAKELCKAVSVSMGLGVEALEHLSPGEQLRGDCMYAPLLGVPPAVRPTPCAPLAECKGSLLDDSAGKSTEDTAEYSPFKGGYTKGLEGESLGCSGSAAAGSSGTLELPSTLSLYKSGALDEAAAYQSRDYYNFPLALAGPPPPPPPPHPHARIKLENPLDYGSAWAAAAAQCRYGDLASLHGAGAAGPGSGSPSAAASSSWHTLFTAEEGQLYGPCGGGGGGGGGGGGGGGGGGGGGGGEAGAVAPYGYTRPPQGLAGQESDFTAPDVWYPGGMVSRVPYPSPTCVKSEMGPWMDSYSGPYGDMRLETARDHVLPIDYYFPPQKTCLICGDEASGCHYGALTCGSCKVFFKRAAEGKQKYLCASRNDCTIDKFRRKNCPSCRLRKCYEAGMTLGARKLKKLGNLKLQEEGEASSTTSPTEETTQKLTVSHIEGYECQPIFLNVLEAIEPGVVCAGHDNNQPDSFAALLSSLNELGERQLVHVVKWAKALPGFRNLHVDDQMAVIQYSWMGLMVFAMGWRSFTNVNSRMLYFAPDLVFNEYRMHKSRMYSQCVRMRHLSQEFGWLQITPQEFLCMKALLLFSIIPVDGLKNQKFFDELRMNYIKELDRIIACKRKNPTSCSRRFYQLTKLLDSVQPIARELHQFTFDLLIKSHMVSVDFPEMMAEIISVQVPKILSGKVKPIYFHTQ
How it was run: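 U2OS cells expressing RFP-tagged human AR and GFP-tagged TIF2; red fluorescence in nucleoli quantified by high-content imaging. Primary screen at 20 uM final (0.2% DMSO); concentration-response 0.195–50 uM (0.5% DMSO), fitted upward versus DMSO.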

[5] = molecular target: Ratio of Nucleoli Translocation and Cytoplasm, AR (gene 367) (UniProt P10275); test: UPITT_HCI_U2OS_AR_TIF2_Nucleoli_Cytoplasm_Ratio_Agonist: University of Pittsburgh U2OS Androgen Receptor-Transcriptional Intermediary Factor 2 (AR-TIF2) Agonism High Content Imaging Assay for Ratio of Nucleoli Translocation and Cytoplasm (AID 2284000; active means hit-call score of the fitted dose curve at least 0.9, where 1 is the maximum;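 further: hits raise the red nucleolar to cytoplasm ratio above vehicle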)
Sequence of Ratio of Nucleoli Translocation and Cytoplasm, AR (gene 367) (P10275 whole entry, looked up): as above
How it was run: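 Primary screen at 20 uM final (0.2% DMSO), then triplicate confirmation and dose-response from 0.195 to 50 uM final (0.5% DMSO). Cells: U2OS with AR-RFP and TIF2-GFP. Endpoint is the nucleoli/cytoplasm red-fluorescence ratio, gain-of-signal vs DMSO.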

[6] = CCTE_Simmons_MITO_basal_resp_rate: CCTE's HepG2 Seahorse XF Respirometric Screening Assay at Basal Respiratory State, Simmons Lab (AID 2284001); conditions: actives raise or lower the signal
How it was run: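 Readout is oxygen consumption rate after test compound injection, measured by Seahorse XF in HepG2 cells. Seven concentrations from 125 nM up to 100 uM final are tested, and activity in either direction is fitted against DMSO.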

[7] = CCTE_Simmons_MITO_max_resp_rate: CCTE's HepG2 Seahorse XF Respirometric Screening Assay at Maximal Respiratory State [uncoupled], Simmons Lab (AID 2284002); conditions: actives raise or lower the signal
How it was run: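 HepG2 oxygen consumption measured on Seahorse XF after FCCP uncoupling, following test compound injection; 7 concentrations from 125 nM to 100 uM final. Readings every 6 min over 72 min, three biological replicates; bidirectional fit versus DMSO.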

[8] = CCTE_Simmons_MITO_inhib_resp_rate: CCTE's HepG2 Seahorse XF Respirometric Screening Assay at Inhibited Respiratory State [full ETC block], Simmons Lab (AID 2284006); conditions: actives raise or lower the signal
How it was run: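 OCR read-out in the inhibited phase following rotenone/antimycin A, after compound and FCCP injections, in HepG2 cells. Seven concentrations (125 nM to 100 uM final), three biological replicates, 6-min cycles over 72 min; DMSO baseline.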

[9] = molecular target: Ratio of Nucleoli Translocation and Cytoplasm, AR (gene 367) (UniProt P10275); test: UPITT_HCI_U2OS_AR_TIF2_Nucleoli_Cytoplasm_Ratio_Antagonist: University of Pittsburgh U2OS Androgen Receptor-Transcriptional Intermediary Factor 2 (AR-TIF2) Antagonism High Content Imaging Assay for Ratio of Nucleoli Translocation and Cytoplasm (AID 2283999; active means hit-call score of the fitted dose curve at least 0.9, where 1 is the maximum;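 further: antagonists lower the DHT-driven ratio of nucleolar to cytoplasmic red signal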)
How it was run: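 Read-out is the ratio of nucleolar to cytoplasmic AR-RFP fluorescence, imaged by high-content microscopy in U2OS cells coexpressing TIF2-GFP. Single-point 20 uM screen, triplicate confirmation, then 0.195–50 uM dose response; activity referenced to DHT baseline.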

[10] = CCTE_Simmons_MITO_viability: CellTiter-Glo Viability Assessment for CCTE's HepG2 Seahorse XF Respirometric Screening Assay [post-hoc], Simmons Lab (AID 2284007; active means hit-call score of the fitted dose curve at least 0.9, where 1 is the maximum;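 on AC50: cells exposed to chemical for 90 min before the ATP read; actives lower ATP signal relative to DMSO baseline meaning reduced viability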)
How it was run: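 Luciferase-coupled ATP luminescence, single endpoint. HepG2, post-respirometry. Compound 125 nM–100 uM final, 7 conc., 90 min. n=3 biological, technical singles. DMSO vehicle/baseline; dichlone 10 nM–100 uM, 8 conc., as positive control.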

Measured: AC50

Cc1ccc(N)c(N)c1
inactive: [1] | [2] | [3]

O=P(OCCCl)(OCCCl)OCCCl
inactive: [1] | [2] | [3]

c1ccc(NNc2ccccc2)cc1
inactive: [1] | [2] | [3]

Clc1ccc(C(c2ccc(Cl)cc2)C(Cl)Cl)cc1
active: [1] 2.95 µM | [2] 2.94 µM
inactive: [3]

O=C(Oc1ccc(Br)cc1)N1CCN2CCC1CC2
inactive: [1] | [2] | [3]

Clc1ccc(C(c2ccc(Cl)cc2)C(Cl)(Cl)Cl)cc1
inactive: [1] | [2] | [3]

C[C@]12C=CC3=C4CCC(=O)C=C4CC[C@H]3[C@@H]1CC[C@@H]2O
inactive: [6] | [7] | [8] | [3]
active: [4] 0.00188 µM | [5] 0.00266 µM

CNC(=O)Oc1cccc2c1OC(C)(C)C2
inactive: [9] | [3]

CCNS(=O)(=O)C(F)(F)C(F)(F)C(F)(F)C(F)(F)C(F)(F)C(F)(F)C(F)(F)C(F)(F)F
inactive: [5] | [3]

CC(C)(O)c1cnn2c(-c3ccc(F)c(-c4c(F)cccc4C#N)c3)cnc2n1
inactive: [4] | [5] | [3]
active: [1] 0.713 µM | [2] 0.789 µM

Nc1ccc([N+](=O)[O-])cc1
inactive: [5] | [3]

Cc1cc(N=Nc2ccccc2C)ccc1N
active: [4] 77.9 µM | [5] 84.9 µM | [6] 25 µM | [7] 36.4 µM
inactive: all other assays above

CCCCC(CC)COC(=O)c1ccc(C(=O)OCC(CC)CCCC)c(C(=O)OCC(CC)CCCC)c1 (stereo not drawn)
inactive: [9] | [5]

CC(C)COC(=O)c1ccccc1C(=O)OCC(C)C
active: [6] 56.3 µM | [7] 50 µM | [1] 7.13 µM | [2] 7.16 µM
inactive: [8] | [10] | [3]

COC(=O)Nc1nc2ccccc2[nH]1
inactive: [4] | [1] | [2] | [3]

CCCCCCCCn1sccc1=O
inactive: [6] | [8] | [1] | [2] | [3]
active: [7] 52 µM | [10] 74.4 µM

ClCCOCCCl
inactive: [1] | [2] | [3]

ClC1=C(Cl)[C@]2(Cl)[C@H]3[C@H]([C@@H]4C=C[C@H]3C4)[C@@]1(Cl)C2(Cl)Cl
inactive: [1] | [2] | [3]

Nc1ccc(Cl)cc1N
inactive: [4] | [9] | [5] | [3]

CCC[CH2][Sn]([Cl])([CH2]CCC)[CH2]CCC
active: [6] 4.86 µM | [7] 3.2 µM | [10] 11.9 µM | [1] 40.1 nM and 70.2 nM | [2] 40.3 nM and 70.2 nM | [3] 11.8 µM
inactive: [8]

[Cl-].[Cl-].[Hg+2]
inactive: [3]
active: [6] 36.7 µM | [7] 50 µM | [8] 50 µM | [10] 15.3 µM | [1] 31.4 µM | [2] 31 µM

COc1cc(C=O)cc2c1[C@H](COC(N)=O)[C@]1(OC(C)=O)ON2C[C@H]2[C@@H]1N2C(C)=O
inactive: [6] | [7] | [8] | [3]

c1ccc(N=Nc2ccccc2)cc1
inactive: [1] | [2] | [3]

O=[N+]([O-])C(Br)(CO)CO
active: [1] 33.6 µM | [2] 33.9 µM
inactive: [4] | [9] | [5] | [3]

N#CC(Br)Br
inactive: [1] | [2] | [3]

CCOC(=O)[C@]1(c2ccccc2)Oc2ccccc2[C@@H]1N
inactive: [8] | [10] | [3]
active: [6] 43.2 µM | [7] 31.3 µM

O=[N+]([O-])c1ccc(Oc2ccc(Cl)cc2Cl)cc1
active: [1] 9.28 µM | [2] 9.76 µM
inactive: [3]

O=C(Nc1ccccc1)c1ccccc1I
inactive: [4] | [9] | [5] | [3]

Nc1ccc(N=Nc2ccccc2)cc1
inactive: [6] | [7] | [8] | [10] | [3]

CO[C@@H]1[C@H](OC(=O)NC(=O)CCl)CC[C@]2(CO2)[C@H]1[C@@]1(C)O[C@@H]1CC=C(C)C
inactive: [4] | [9] | [5] | [3]

CC(C)(C)C(O)(CCc1ccc(Cl)cc1)Cn1cncn1 (stereo not drawn)
active: [6] 39.6 µM | [7] 33.4 µM | [1] 3.76 µM | [2] 3.75 µM
inactive: [8] | [10] | [3]

CCN(CC)CCO
inactive: [1] | [2] | [3]

O=Cc1ccco1
inactive: [1] | [2]

C[N+](C)(C)CC1CO1 (stereo not drawn)
inactive: [4] | [9] | [5] | [1] | [2] | [3]

CC(C)(OOC(C)(C)c1ccccc1)c1ccccc1
inactive: [9] | [5] | [1] | [2] | [3]

CC(C)N(Cc1ccccc1)C(=O)C(C)(C)C
active: [6] 35.6 µM
not listed: [1] | [2] | [4]
inactive: all other assays above

CCC(C)c1ccc(O)cc1 (stereo not drawn)
inactive: [7] | [8] | [3]
active: [6] 44.3 µM | [1] 20 µM | [2] 20 µM

O=C(N[C@H](c1ccccc1)[C@@H]1CN2CCC1CC2)c1c(Cl)ccc(C(F)(F)F)c1Cl
active: [1] 1.55 µM | [2] 1.55 µM
inactive: [3]

CCCCCOC(=O)c1ccccc1C(=O)OCCCCC
active: [1] 2.58 µM | [2] 2.58 µM
inactive: [3]

Reference: PubChem BioAssay (EPA / NIEHS)
